Reference: PubChem BioAssay (NCATS)
Records with an inconclusive call do not appear. Unmarked numbers belong to inactive results. The call rests on the fitted dose curve; in most records, active means well fitted cell-killing curve with a large enough effect; inconclusive means small, poorly fitted or top-dose-only effect, or effect the other way; inactive means flat fitted curve, though single readings scatter.

System: HeLa
Assay: Primary qHTS to identify gynecologic anti-cancer compounds using libraries of approved drugs and bioactive compounds (AID 1345084); further: nearly all actives have a fitted effect of over 55% in size
Conditions: Gynecologic cancer cell panel viability, ATPlite luminescence, 48 h; series mostly up to 57.5 µM; activity change, negative = cytotoxicity: at the top concentration
How it was run: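 In this quantitative HTS, cell killing is estimated from loss of ATP-dependent luciferase light. Cells see five compound concentrations over a 48 h exposure.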
On the % scale 0 is the no-effect control and ±100 the full control effect.

SMILES	activity change, negative = cytotoxicity
CCC/C=C/C=C/C1CC(O)C2(O)C(=O)OCC12 (configuration not stated)	0.513%
C[C@H]1CC[C@@]2(OC1)O[C@H]1CC3[C@@H]4CC[C@@H]5C[C@@H](O[C@@H]6O[C@H](CO)[C@@H](O[C@@H]7O[C@H](CO[C@@H]8OC[C@@H](O)[C@H](O)[C@H]8O)[C@@H](O[C@@H]8O[C@H](CO)[C@H](O)[C@H](O)[C@H]8O)[C@H](O)[C@H]7O)[C@H](O)[C@H]6O)CC[C@]5(C)C4CC[C@]3(C)[C@H]1[C@@H]2C (some centres not stated)	17.3% [at 11.6 µM]
CC(C)(C)c1ccc(C(=O)Nc2cc(Cl)c(Br)cc2C(=O)O)cc1	-12.7%
C=C1CCC2C(C)(C)CCCC2(C)C1CC/C(C)=C\CO (configuration not stated)	-5.07%
CCCCCc1ccc(/C=C/C(=O)Nc2cc(Cl)ccc2C(=O)O)cc1	-1.52%
O=C(N[C@H](Cc1cscn1)C(=O)N[C@@H](CC1CCCCC1)[C@@H](O)[C@@H](O)C1CC1)c1nc2ccccc2[nH]1	-1.98%
O=C(Nc1nnc(-c2ccc3c(c2)OCCO3)o1)C1CCCCC1	-15.1%
